UHRF1 binding: UHRF1 methyl-DNA binding inhibition; UHRF1 binding to methylated oligo, TR-FRET; AID 687016; hit rate 0.75% among 370,000; inhibition, % at 4.4 µM; Q96T88; in the data active = inhibition above about 21%;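 also: UHRF1 SRA domain binding a hemimethylated CpG hairpin DNA probe; 0% = median of test compound wells and 100% = reference inhibitor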
Target sequence (Q96T88 whole entry, looked up, the tested form may be a part): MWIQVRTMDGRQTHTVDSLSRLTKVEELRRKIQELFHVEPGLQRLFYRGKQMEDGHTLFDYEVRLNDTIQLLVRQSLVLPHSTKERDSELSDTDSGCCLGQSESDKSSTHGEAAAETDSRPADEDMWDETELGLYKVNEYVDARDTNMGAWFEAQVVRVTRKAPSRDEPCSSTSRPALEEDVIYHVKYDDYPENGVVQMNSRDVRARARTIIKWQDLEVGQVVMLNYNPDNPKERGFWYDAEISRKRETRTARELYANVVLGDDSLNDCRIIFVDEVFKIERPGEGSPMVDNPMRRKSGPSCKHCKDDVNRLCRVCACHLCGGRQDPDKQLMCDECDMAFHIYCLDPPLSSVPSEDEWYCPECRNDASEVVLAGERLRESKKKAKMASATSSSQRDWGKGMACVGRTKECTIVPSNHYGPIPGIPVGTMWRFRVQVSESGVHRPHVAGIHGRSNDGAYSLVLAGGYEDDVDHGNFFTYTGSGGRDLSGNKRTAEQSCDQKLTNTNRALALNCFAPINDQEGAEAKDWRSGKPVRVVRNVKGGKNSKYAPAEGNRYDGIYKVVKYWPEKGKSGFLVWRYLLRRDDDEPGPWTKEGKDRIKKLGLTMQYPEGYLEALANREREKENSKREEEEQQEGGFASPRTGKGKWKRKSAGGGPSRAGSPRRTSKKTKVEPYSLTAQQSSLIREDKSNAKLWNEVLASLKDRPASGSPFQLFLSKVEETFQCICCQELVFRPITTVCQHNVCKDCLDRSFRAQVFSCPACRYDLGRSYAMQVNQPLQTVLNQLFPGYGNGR
Rin1-Abl PPI inh: blocks binding of human Rin1 to Abl | P00519+Q13671 | TR-FRET Rin1/Abl binding, biochemical | inhibition, % at 7.35 µM | hit rate 0.4% among 360,000; in the data active = inhibition above about 5%, passing the limit was not always enough
TCR CD3 inh: inhibitors of human TCR-CD3 interaction; TAMRA-labeled TCR probe fluorescence, biochemical; AID 651800; inhibition, % at 9.4 µM; hit rate 0.37% among 360,000; in the data active = inhibition above about 19%;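 also: recombinant mutant TCR 2C K166C tagged with TAMRA read by polarization; 0% = receptor in buffer alone and 100% = receptor with positive control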
MBD2 inh: blocks human MBD2 binding to methylated DNA; Q9UBB5; TR-FRET, MBD2 binding to methylated oligonucleotide; inhibition, % at 4.4 µM; hit rate 0.31% among 370,000; in the data active = inhibition above about 13%
LEDGF integ inh: blocks HIV-1 LEDGF/p75-dependent DNA integration; TR-FRET IN-LEDGF/p75 DNA integration, Eu/Cy5; inhibition, % at 3.7 µM; hit rate 0.64% among 370,000; AID 743269;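 active = inhibition above the screen-wide mean plus 3 SD, cut at about 13% in these data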;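 also: signal is the Cy5 over europium emission ratio at 671 and 618 nm; 0% = plate median of compound wells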
Active calls of the source: *; · = not tested or not shown. Rows were chosen to be rich in hits. Some 2% of all compounds tested hit in one or more screens of this group.

SMILES	UHRF1 binding	Rin1-Abl PPI inh	TCR CD3 inh	MBD2 inh	LEDGF integ inh
N#Cc1ccc(-c2csc(NC3=NCCCCC3)n2)cc1	39.4*	2.4	-2.5	2.6	0.8
CCOC(=O)CCCc1sc(N)nc1-c1[nH]c(=O)[nH]c1C	·	62.6*	·	·	·
CC(C(=O)O)n1cc(C#N)c(=O)[nH]c1=O (stereo not drawn)	-1.3	-0.8	0.1	-3.2	-0.8
COc1ccc(S(=O)(=O)N2CCCCCC2)cc1NC(C)C(=O)Nc1ccc(NC(C)=O)cc1 (stereo not drawn)	32.5*	1.1	4.1	-4.0	2.4
CC(C)c1ccc(NC(=O)CCNC(=O)N2CC(=O)Nc3ccccc32)cc1	17.7	-1.6	-4.2	2.7	0.9
CC(C)COC(=O)N(C)C[C@H]1OCc2cn(nn2)CCCC(=O)N([C@H](C)CO)C[C@@H]1C	0.3	-1.6	-0.3	5.0	2.2
Cc1cc(C)cc(NC(=O)Cn2c(-c3ccccc3Cl)nc3ccccc32)c1	21.7*	1.1	3.2	3.9	-0.9
COc1ccc([C@@H]2[C@@H]3C(=O)N(C(C)(C)C)C(=O)[C@@H]3[C@]3(C)C(=O)N(c4cccc(Br)c4)C(=O)N23)cc1	·	3.0	·	·	·
O=C(Nc1ccc(-c2cn3ccccc3n2)cc1)c1cccs1	0.0	1.5	4.2	4.1	-4.8
CC1=C(C(=O)N2CCOCC2)CC(CC(=O)NC2CCCCC2)C(=O)N1Cc1ccccc1 (stereo not drawn)	22.2*	-0.8	-3.1	12.7	1.3
Cc1cccn2cc(-c3ccc(S(=O)(=O)N4CCCCC4)cc3)nc12	24.6*	-2.1	3.6	9.8	-1.4
O=C(CCCC(=O)N/N=C\c1ccccn1)N/N=C\c1ccccn1	-1.9	-0.6	4.0	-5.0	-0.9
CCc1ccc(CN2CCC(C(=O)Nc3ccc(Oc4ccccc4)nc3)CC2)o1	42.8*	-4.2	5.4	-3.5	1.8
CC(Oc1ccc(F)cc1)C(=O)Nc1ccccc1N1CCCCC1 (stereo not drawn)	-2.8	1.5	2.6	-0.3	2.8
CCC(CO)Nc1cccc2c1S(=O)(=O)N(Cc1cn(Cc3ccc(F)cc3)nn1)Cc1ccccc1O2 (stereo not drawn)	12.4	·	·	5.8	-3.0
COc1ccc(-c2cnc(C(O)c3ccc(C(C)(C)C)cc3)[nH]2)cc1 (stereo not drawn)	-2.0	-0.6	-4.3	-3.4	-2.8
C[C@H](CO)N1C[C@H](C)[C@H](CN(C)C(=O)OCc2ccccc2)OCc2cnnn2CCCC1=O	23.8*	1.7	4.9	3.6	-3.1
CCOc1ccc(C(=O)CC(C(=O)O)N2CCCCC2)cc1 (stereo not drawn)	·	-1.6	·	·	·
COc1ccc(OCc2cc(C(=O)NC3Cc4ccccc4C3)no2)c(Cl)c1	-0.5	0.1	0.0	6.9	-0.5
O=Cc1cn(CC(=O)Nc2ccc3c(c2)OCO3)c2ccccc12	35.3*	-1.3	-7.1	5.6	-3.6
C=CCc1ccc(OCCN2CCc3ccccc3C2)c(OC)c1	28.8*	3.1	3.5	5.2	-3.5
C#CCOCCOCCOCCNc1nc(N2CCN(C(=O)CCCCCCCCCCNC(=O)[C@H](CCCCN)n3cc(CCO)nn3)CC2)nc(N2CCN(C(=O)CCCCCCCCCCNC(=O)[C@@H]([C@H](C)O)n3cc(C)nn3)CC2)n1	·	9.6*	·	·	·
CCN(C[C@H]1N[C@@](Cc2ccccc2)(C(=O)OC)[C@H]2C(=O)N(C)C(=O)[C@@H]12)S(=O)(=O)c1ccc(OC(F)(F)F)cc1	20.8*	-0.8	-6.9	2.5	1.5
COc1c([N+](=O)[O-])c(=O)oc2ccccc12	-1.3	1.7	-0.6	-4.0	-2.1
O=C(CN1c2cccc3cccc(c23)S1(=O)=O)Nc1ccccc1	68.5*	0.1	2.6	-8.7	7.1
SMILES	UHRF1 binding	Rin1-Abl PPI inh	TCR CD3 inh	MBD2 inh	LEDGF integ inh
CCC(C)NC(=O)c1cc2c(=O)[nH]c3ccc(C)cc3c2s1 (stereo not drawn)	-0.6	-2.5	4.5	0.2	0.9
COC(=O)C1CCC(=S)N1C(=O)c1ccccc1 (stereo not drawn)	26.8*	-2.0	-7.1	-3.2	-0.6
CC1CCC(NC(=O)CN2CCN(S(=O)(=O)c3ccc(Br)s3)CC2)CC1 (stereo not drawn)	-1.7	1.5	1.4	3.3	-2.7
Cc1cccc2c1NC1(CCCC1)CC2C (stereo not drawn)	22.5*	3.8	7.2	-3.3	-1.4
COC(=O)C[C@@H]1C[C@H]2c3cc(NS(C)(=O)=O)ccc3O[C@H]2[C@H](CO)O1	1.6	-0.4	2.7	-0.2	5.6
COc1ccc(O)c(/C=N/NC(=O)c2cccc(N3CCCC3=O)c2)c1	-0.4	-2.7	-6.2	-3.0	-3.1
CC[C@@]1(C(=O)OC)N[C@H](CN(C)C(=O)Nc2ccc(F)cc2)[C@@H]2C(=O)N(C)C(=O)[C@@H]21	21.0*	-1.9	-2.5	10.7	-1.7
COC(=O)c1ccccc1NC(=O)CSc1nc2ccsc2c(=O)n1CCCCC(=O)O	-0.3	-25.6	-2.6	-7.3	8.7
COc1ccc(N2CCN(C(=O)c3cc4c(s3)-c3ccccc3S(=O)(=O)C4)CC2)cc1	22.3*	-2.0	8.9	4.8	0.7
CC(c1c[nH]c2ccccc12)c1cn(C)c2ccccc12 (stereo not drawn)	-1.4	·	·	-6.0	1.8
CCC1CCCCN1CCNC(=O)CCS(=O)(=O)c1ccc(Br)cc1 (stereo not drawn)	24.8*	-2.6	2.7	6.0	0.8
O=C(Nc1ccc2nc3n(c(=O)c2c1)CCCCC3)c1c(F)ccc([N+](=O)[O-])c1F	-2.2	0.8	-1.7	2.9	16.7*
COc1ccc(/C=C/S(=O)(=O)NCC(C)C)c(CNC(=O)OC(C)(C)C)c1	2.4	·	·	-2.3	-2.6
CCOC(=O)C1=NN(C(=O)Nc2ccc(OC)cc2)C2C(=O)N(c3cccc(C(F)(F)F)c3)C(=O)C12 (stereo not drawn)	-3.3	0.4	-4.8	32.8*	0.8
COCC(=O)N[C@H]1C=C[C@@H](CC(=O)NCc2ccccc2OC)O[C@@H]1CO	-1.4	·	-1.9	-1.9	0.6
CC(=O)Oc1c(I)cc(I)cc1C(=O)Nc1ccc(Cl)cc1	-1.6	-4.3	6.9	5.7	1.5
CCCCn1c(N)c(N(CCOC)C(=O)C2CCN(S(=O)(=O)c3ccc(Cl)cc3)CC2)c(=O)[nH]c1=O	24.1*	-1.4	12.0	7.0	3.2
[C-]#[N+][C@]12C(=O)[C@H](C=C(Cl)[C@@]1(C)C=C)C(C)(C)[C@H]1C(=O)N(C)c3cccc2c31	-17.0	·	·	-2.8	-28.6
CCn1c(SCC(=O)Nc2ccccc2)nc2nc3c(cc2c1=O)COC(C)(C)C3	0.7	·	-1.6	-0.1	-2.8
Cc1ccc(C)c(NC(=O)CCC(=O)N2CCOc3ccccc32)c1	6.6	-1.3	-1.9	3.3	-0.7
O=C(Nc1ccc(F)c(F)c1)C1CCCN1S(=O)(=O)c1ccc(F)cc1 (stereo not drawn)	-2.0	2.7	4.9	-3.1	2.9
CC1CCCCC1NC(=S)Nc1ccc(SC(F)F)cc1 (stereo not drawn)	37.9*	-1.9	-2.7	0.9	0.2
C/C(=N\N=C(N)N)c1cc(Cl)ccc1Cl	3.9	1.3	-10.6	2.0	-5.3
CCOC(=O)c1nc2cc3n(c(C)c-2c1C)C(C)C(C)=C3C (stereo not drawn)	23.0*	-4.2	2.5	1.8	2.6
O=C(COC(=O)/C=C/C(=O)N1CCN(c2ccccc2)CC1)NCc1ccc(F)cc1	63.6*	-0.9	6.8	-2.4	-4.0
O=C(NC1CCCCC1)C(c1ccncc1)N(Cc1ccc2c(c1)OCO2)C(=O)c1cnsn1 (stereo not drawn)	21.2*	-1.3	5.5	0.4	12.0
COc1ccc(NCC(=O)N2CCCC2)cc1Cl	-1.1	-0.1	2.3	-3.0	53.4*

Compound activity as filed in PubChem BioAssay.
